About 79,000 compounds went through this panel and 15% of them were active in at least one assay; those are over-represented in the sample as a whole. Values without a mark were called inactive. Calls of active or inactive are those of the source. No stated cut-off is given here; in the data, active means growth inhibition above about 70%; inactive means the rest.
Test: NCI Yeast Anticancer Drug Screen. Data for the rad52 strain (AID 147);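 further: 0% = growth of vehicle-treated control cultures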
Settings: S. cerevisiae rad52 mutant growth inhibition, stronger effect = higher value
Protocol: Growth inhibition of yeast strains with defined genetic alterations is measured as a screen for potential anti-cancer activity. Selected strains with alterations in DNA damage repair or cell cycle control were exposed to compounds and growth inhibition was measured relative to vehicle treated controls. The strain used in this assay is rad52

Row | SMILES | growth inhibition (at 1.2 µM) | growth inhibition (at 3.7 µM) | growth inhibition (at 11.0 µM) | growth inhibition (at 33.0 µM) | growth inhibition (at 100.0 µM)
1 | CC(C)(C)c1cc([N+](=O)[O-])cc([N+](=O)[O-])c1O | -11% | -17% | -1% | 17% | 33%
2 | Cn1cnc(N)c1C(=N)[Se] | 7% | 26% | 70% (active) | 95% (active) | 95% (active)
3 | COC(=O)C1=C(C(=O)OC)SC2(S1)C(C(=O)OC)=C(C(=O)OC)Sc1c2ssc1=O | 55% | 72% (active) | 93% (active) | 98% (active) | 89% (active)
4 | O=C(c1ccccc1)C1C(c2ccccc2[N+](=O)[O-])N1C1CCCCC1 (stereo not given) | -1% | 7% | 30% | 80% (active) | 89% (active)
5 | CC[PH+](CC)CC.CC[PH+](CC)CC.[Au] | 16% | 21% | 33% | 80% (active) | 99% (active)
6 | COC(=O)C1C2c3ccccc3C(c3ccccc32)C1C(=O)OC (stereo not given) | 3% | 10% | 9% | 10% | 10%
7 | Cc1c(N)nc([C@H](CC(N)=O)NC[C@H](N)C(N)=O)nc1C(=O)N[C@H](C(=O)N[C@H](C)[C@@H](O)[C@H](C)C(=O)N[C@H](C(=O)NCCc1nc(-c2nc(C(=O)NCCC[S+](C)C)cs2)cs1)[C@@H](C)O)C(OC1OC(CO)C(O)C(O)C1OC1OC(CO)C(O)C(OC(N)=O)C1O)c1cnc[nH]1 (stereo not given in full) | 7% | 19% | 54% | 91% (active) | 96% (active)
8 | O=C1c2ccccc2C(=O)C(Cl)C1Cl (stereo not given) | 1% | 15% | 88% (active) | 99% (active) | 98% (active)

From PubChem BioAssay (NCI)
